# From PubChem BioAssay (NCATS)
# Results filed as inconclusive are left out. Active and inactive are the calls of the source. The call rests on the fitted dose curve; in most records, active means well fitted curve in the direction sought with a large enough effect; inconclusive means small, poorly fitted or top-dose-only effect, or another doubt; inactive means no such curve, though single readings can be large; an effect the other way counts as inactive or inconclusive.
# Assays:
# [1] = test system: Zika virus NS2B-NS3 protease (linked construct); experiment: Primary screen NINDS Rhodamine qHTS for Zika virus inhibitors (AID 1347160); further: potency means the concentration at half of the fitted maximal effect; nearly all actives have a fitted effect of over 55% in size
# Outline: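 Each compound, titrated, sat 15 min with 25 nM linked protease before 1.5 microM Rhodamine110 substrate went in. Fluorescence gain over the next 15 min, in pH 8.0 Tris with Tween 20, gave Hill-fitted curves.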
# [2] = OV-KATE Cancer Cell Toxicity qHTS against the NCATS CANVASS Library (AID 1347345); further: potency means the concentration at half of the fitted maximal effect
# Outline: (§1)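 Bortezomib titration and single-dose wells served as plate controls. Test compounds, 11 points, acted on 1000 cells/well for 72 h at 37 degrees C; CellTiter-Glo luminescence quantified remaining viable cells.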
# [3] = HPAF-II Cancer Cell Toxicity qHTS against the NCATS CANVASS Library (AID 1347346); further: potency means the concentration at half of the fitted maximal effect; nearly all actives have a fitted effect of over 55% in size
# Outline: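 First, HPAF-II cells are plated (1000 cells/well) and held 4 h at 37 degrees C. Next, compounds are pin-transferred as an 11-point series. After 72 h, CellTiter-Glo is added and luminescence measured.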
# [4] = UWB1.289 Cancer Cell Toxicity qHTS against the NCATS CANVASS Library (AID 1347347); further: potency means the concentration at half of the fitted maximal effect; nearly all actives have a fitted effect of over 60% in size
# Outline: as §1
# [5] = OV-SAHO Cancer Cell Toxicity qHTS against the NCATS CANVASS Library (AID 1347348); further: potency means the concentration at half of the fitted maximal effect; nearly all actives have a fitted effect of over 55% in size
# Outline: as §1
# [6] = Panc-1005 Cancer Cell Toxicity qHTS against the NCATS CANVASS Library (AID 1347349); further: potency means the concentration at half of the fitted maximal effect; nearly all actives have a fitted effect of over 60% in size
# Outline: as §1
# [7] = SW1088 Cancer Cell Toxicity qHTS against the NCATS CANVASS Library (AID 1347350); further: potency means the concentration at half of the fitted maximal effect; nearly all actives have a fitted effect of over 75% in size
# Outline: as §1
# [8] = U-118MG Cancer Cell Toxicity qHTS against the NCATS CANVASS Library (AID 1347351); further: potency means the concentration at half of the fitted maximal effect
# Outline: as §1
# [9] = COV-362 Cancer Cell Toxicity qHTS against the NCATS CANVASS Library (AID 1347352); further: potency means the concentration at half of the fitted maximal effect
# Outline: (§2)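 First, 1000 cells go into each well and rest for 4 hours. Next, an 11-point dilution range is pinned in. Plates then incubate 72 hours before CellTiter-Glo addition and luminescence reading.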
# [10] = A2780 Cisplatin Sensitive Ovarian Cancer Cell Toxicity qHTS against the NCATS CANVASS Library (AID 1347353); further: potency means the concentration at half of the fitted maximal effect; nearly all actives have a fitted effect of over 60% in size
# Outline: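 Cells are plated at 750 per well and rest for 4 hours. Compounds are added across eleven concentrations, and incubated 72 hours before ATP is quantified by luminescence.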
# [11] = UWB1.289-WTBRCA1 Cancer Cell Toxicity qHTS against the NCATS CANVASS Library (AID 1347354); further: potency means the concentration at half of the fitted maximal effect
# Outline: as §2
# [12] = HEK-293 Cancer Cell Toxicity qHTS against the NCATS CANVASS Library (AID 1347355); further: potency means the concentration at half of the fitted maximal effect; nearly all actives have a fitted effect of over 65% in size
# Outline: as §2
# [13] = HEK293 18hr Apoptosis Induction qHTS against the NCATS CANVASS Library (AID 1347357); further: potency means the concentration at half of the fitted maximal effect
# Outline: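 Cells seeded at 500/well in DMEM + 10% FBS. Compounds pinned, 11 concentrations. 18 h, 37 degrees C/5% CO2. Caspase-Glo 3/7 added, 15 min RT dark, luminescence read.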
# [14] = test system: NAD(P)H diaphorase (Clostridium kluyveri); experiment: Diaphorse counterscreen qHTS: Assay Interference Panel against the NCATS CANVASS Library (AID 1347362)
# Outline: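 Counterscreen for coupling-enzyme interference: resorufin fluorescence from resazurin/NADH turnover, read after 5 min at room temperature. Compounds were tested over an 11-point series after 15 min dark preincubation with diaphorase in PBS-Tween.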
# [15] = target: Luciferin 4-monooxygenase (Photinus pyralis) (UniProt P08659); experiment: Firefly luciferase counterscreen qHTS: Assay Interference Panel against the NCATS CANVASS Library (AID 1347363); further: series mostly up to about 57 µM
# Outline: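 Luminescence inhibition readout: compounds (11-point qHTS) sat 15 min at room temperature with substrate mix (0.013 mM luciferin and ATP), then firefly luciferase was added and signal read 5 min later.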
# [16] = KB-8-5-11 Cancer Cell Toxicity qHTS against the NCATS CANVASS Library (AID 1347364); further: potency means the concentration at half of the fitted maximal effect; nearly all actives have a fitted effect of over 75% in size
# Outline: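 Terse: KB-8-5-11, 500 cells/well, 72 hr, 37C/5% CO2, 11-pt titration, CellTiter-Glo readout; confirmatory runs ± 1uM tariquidar in medium.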
# [17] = SDT Cancer Cell Toxicity qHTS against the NCATS CANVASS Library (AID 1347365); further: potency means the concentration at half of the fitted maximal effect; nearly all actives have a fitted effect of over 60% in size
# Outline: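 Cytotoxicity is measured from cellular ATP: compounds in an 11-point concentration series are pinned onto SDT cells, incubated 72 hr at 37C, then CellTiterGlo is added and luminescence read.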
# [18] = qHTS for ATAD5 Agonist screened against the NCATS CANVASS Library (AID 1347367);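 further: luciferase reporter driven by ATAD5 which rises upon DNA damage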
# Outline: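 HEK293T-ATAD5 luc reporter; 2000 cells/well; 5hr settle; cpd 11-pt qHTS; 16hr 37C 5% CO2 dark; viability by CellTiter-Fluor (AFC fluorescence); then luciferase luminescence, 30min RT.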
# [19] = G06 Cancer Cell Toxicity qHTS against the NCATS CANVASS Library (AID 1347368)
# Outline: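 Cells were plated at 500 per well, then compounds were added over an 11-point range. After 72 hr at 37C, CellTiterGlo was added and luminescence measured as ATP content.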
# [20] = target: Nuclear receptor subfamily 1 group I member 3 (Homo sapiens) (UniProt Q14994); experiment: qHTS for Constitutive Androstane Receptor (CAR) Agonist screened against the NCATS CANVASS Library (AID 1347373);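 further: every well also contained 1.5 µM PK11195 alongside the test compound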
# Outline: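 Cells were plated and allowed to attach for 4hr, then dosed with compound in an 11-point series alongside 1.5uM PK11195. After 24hr at 37C, viability was measured fluorometrically and CAR-driven CYP2B6 reporter luminescence was recorded.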
# [21] = qHTS for Hypoxia signaling pathway (HIF-1) antagonists against the NCATS CANVASS Library (AID 1347374)
# Outline: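 Antagonism scored as loss of CoCl2-driven (60 uM stock added) HRE beta-lactamase signal, read by CCF4 FRET at 460/530 nm. Compounds were tested in an 11-point series on ME-180 reporter cells for 17 hrs at 37C, with parallel CellTiter-Glo cytotoxicity.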
# [22] = 10-beta competent E. coli microbial cell viability qHTS against the NCATS CANVASS Library (AID 1347376); further: series mostly up to about 46 µM
# Outline: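 Bacterial suspension diluted to 0.2 OD was dosed with compounds, 11-point series, then held overnight at 37C. BacTiter-Glo reagent was added, and after 20 min at room temperature ATP-dependent luminescence was measured.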
# [23] = qHTS for Inflammasome Signaling Inhibitors: IL-1-beta AlphaLISA screen against the NCATS CANVASS Library (AID 1347379)
# Outline: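 Secreted IL-1B from human THP-1 cells quantified by AlphaLISA 16 hr after compound addition (final up to 57.5 uM). A 1 hr compound pretreatment preceded inflammasome activation with 250 ng/mL LPS plus 1.25 mM ATP (final).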
# [24] = qHTS for Antimalaria activity screened against the NCATS CANVASS Library (AID 1347380); further: potency means the concentration at half of the fitted maximal effect; nearly all actives have a fitted effect of over 40% in size
# Outline: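 Compounds are titrated over 11 concentrations onto Dd2 parasite cultures (0.3% parasitemia, 2.5% hematocrit). Growth over 72 h at 37C in low oxygen is measured as SYBR Green DNA fluorescence after lysis.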
# [25] = Inflammasome Signaling qHTS Counterscreen: IL-1-beta AlphaLISA counterscreen against the NCATS CANVASS Library (AID 1347381);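 further: cell-free check with purified IL-1β in medium and no THP-1 cells; series mostly up to about 57 µM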
# Outline: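 Purified IL-1-beta (4 pg/well) + compound, 11-pt conc. series; acceptor beads 6 ug/mL + biotin-Ab 0.6 nM final, 1 h RT; SA-donor 24 ug/ml final, 30 min dark RT; read ex 680/em 615.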
# [26] = qHTS for Activators of p53 Stress Response Pathway screened against the NCATS CANVASS Library (AID 1347388)
# Outline: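 Beta-lactamase reporter driven by p53 response elements in HCT-116 cells, read as the 460 nm/530 nm emission ratio after CCF4 loading, following 16 h of exposure to an 11-point series. Cell viability was measured in the same wells by CellTiter-Glo luminescence.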
# [27] = qHTS assay for small molecule disruptors of mitochondrial membrane potential screened against the NCATS CANVASS Library (AID 1347389)
# Outline: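 Mitochondrial depolarization in HepG2 cells is scored as a falling aggregate-to-monomer fluorescence ratio after 1 hr compound exposure and 30 min staining with Mito-MPS dye at 37C, each compound tested as an 11-point titration.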
# [28] = Secretion counterscreen for inhibitors of the SERCaMP assay screened against the NCATS CANVASS Library (AID 1347390)
# Outline: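 SH-SY5Y-GLuc STOP cells; 4 h attach; cpds 0.001 - 77 uM (qHTS, 11 pts), 20 h 37C/5% CO2; coelenterazine in glow buffer; luminescence, 5 s exposure.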
# [29] = qHTS for activators of Nrf2/ARE signaling pathway screened against the NCATS CANVASS Library (AID 1347391); further: nearly all actives have a fitted effect of over 60% in size
# Outline: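 Beta-lactamase reporter signal, read as 460 and 530 nm emission under 405 nm excitation after 2 h CCF4 loading, reflected ARE activation in HepG2 cells treated 16 h with an 11-point series.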
# [30] = qHTS for inhibitors of ER calcium dysfunction: SERCaMP assay screened against the NCATS CANVASS Library (AID 1347393);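 further: series mostly up to about 77 µM; lower secreted reporter signal means inhibitor of ER calcium depletion; nearly all actives have a fitted effect of over 40% in size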
# Outline: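 Thapsigargin-induced ER calcium depletion drives GLuc-SERCaMP secretion from SH-SY5Y cells; compounds given 16 h beforehand were scored by lowered coelenterazine luminescence after 4 h challenge.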
# [31] = Vero-766 cells viability qHTS against the NCATS CANVASS Library: Counterscreen for Zika virus inhibition assay (AID 1347394)
# Outline: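 Vero 766, no virus; 1000 cells/well; o/n attach; cpd 11-pt; 72 h, 37C, 5% CO2; CTG luminescence; cell-free media wells = 100% inhibition.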
# [32] = qHTS for inhibitors of Wild type Zika virus screened against the NCATS CANVASS Library (AID 1347396); further: potency means the concentration at half of the fitted maximal effect
# Outline: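 Vero 766 (African green monkey) cells, 1000 per well, attached overnight, then compounds were added in an 11-point series before wild-type Zika virus infection. After 72 h at 37C, cell viability was read as CellTiter Glo luminescence.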
# [33] = Viability qHTS for inhibitors of the SERCaMP assay screened against the NCATS CANVASS Library (AID 1347400); further: potency means the concentration at half of the fitted maximal effect; nearly all actives have a fitted effect of over 70% in size
# Outline: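 Seed SH-SY5Y-GLuc SERCaMP MJH297 cells at 1000 per well, incubate 4 h, add compounds across an 11-point range, incubate 48 h at 37C, then add CellTiter-Glo and read luminescence.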
# [34] = Redox Reaction Profiling qHTS: Assay Interference Panel against the NCATS CANVASS Library (AID 1347401)
# Outline: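 Redox-cycling liability assessed as DTT-driven conversion of resazurin (5 uM, with 200 uM DTT, HEPES pH 7.3) to fluorescent resorufin. Fluorescence at 525/598 nm measured initially and after 15 min dark incubation.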
# Chain of Nuclear receptor subfamily 1 group I member 3 (Homo sapiens) (Q14994 whole entry, looked up): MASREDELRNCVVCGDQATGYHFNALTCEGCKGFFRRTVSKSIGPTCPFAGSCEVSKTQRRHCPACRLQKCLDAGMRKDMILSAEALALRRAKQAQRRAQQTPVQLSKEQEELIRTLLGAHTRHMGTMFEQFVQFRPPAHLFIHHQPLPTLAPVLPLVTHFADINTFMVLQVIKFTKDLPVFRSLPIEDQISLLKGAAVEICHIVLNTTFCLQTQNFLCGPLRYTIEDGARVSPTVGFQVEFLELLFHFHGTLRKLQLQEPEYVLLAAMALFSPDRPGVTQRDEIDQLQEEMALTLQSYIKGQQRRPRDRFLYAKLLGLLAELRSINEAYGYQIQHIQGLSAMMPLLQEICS
# Chain of Luciferin 4-monooxygenase (Photinus pyralis) (P08659 whole entry, looked up): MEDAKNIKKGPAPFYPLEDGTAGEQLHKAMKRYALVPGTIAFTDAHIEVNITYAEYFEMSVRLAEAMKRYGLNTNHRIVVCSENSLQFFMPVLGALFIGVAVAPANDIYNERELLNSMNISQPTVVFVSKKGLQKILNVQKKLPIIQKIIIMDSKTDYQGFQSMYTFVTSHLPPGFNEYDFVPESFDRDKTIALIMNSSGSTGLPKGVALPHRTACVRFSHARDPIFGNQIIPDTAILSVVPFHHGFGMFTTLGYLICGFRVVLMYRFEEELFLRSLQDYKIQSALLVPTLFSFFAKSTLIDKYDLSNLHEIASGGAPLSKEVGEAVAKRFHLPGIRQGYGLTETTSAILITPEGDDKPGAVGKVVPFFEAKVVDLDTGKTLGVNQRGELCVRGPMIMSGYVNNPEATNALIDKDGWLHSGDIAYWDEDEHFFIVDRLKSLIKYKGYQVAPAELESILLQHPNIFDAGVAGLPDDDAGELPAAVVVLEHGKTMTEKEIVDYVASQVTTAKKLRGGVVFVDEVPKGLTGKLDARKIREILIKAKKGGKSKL
smiles,measurement,setting,value
CC(=O)O[C@@H]1C=C2C(=O)OC[C@]2(O)[C@@]2(C)CCCC(C)(C)[C@H]12,Potency,[1],19.6 µM (active)
same,Potency,[2],5.94 µM (active)
same,Potency,[3],13.3 µM (active)
same,Potency,[4],10.6 µM (active)
same,Potency,[5],5.94 µM (active)
same,Potency,[6],6.68 µM (active)
same,Potency,[7],5.3 µM (active)
same,Potency,[8],18.8 µM (active)
same,Potency,[9],8.38 µM (active)
same,Potency,[10],1.32 µM (active)
same,Potency,[11],21.1 µM (active)
same,Potency,[12],8.33 µM (active)
same,Potency,[13],26.4 µM (active)
same,Potency,[14],inactive
same,Potency,[15],inactive
same,Potency,[16],18.7 µM (active)
same,Potency,[17],13.2 µM (active)
same,Potency,[18],inactive
same,Potency,[19],10.5 µM (active)
same,outcome,[20],inactive
same,Potency,[21],7.47 µM (active)
same,outcome,[22],inactive
same,Potency,[23],10.9 µM (active)
same,Potency,[24],0.0188 µM (active)
same,outcome,[25],inactive
same,Potency,[26],inactive
same,Potency,[27],18.6 µM (active)
same,Potency,[28],15.3 µM (active)
same,Potency,[29],inactive
same,Potency,[30],inactive
same,Potency,[31],16.6 µM (active)
same,Potency,[32],26.1 µM (active)
same,Potency,[33],12 µM (active)
same,Potency,[34],inactive
